In PubChem BioAssay AID652208 (Broad Institute, 2013):
Measured potencies and affinities stand elsewhere. Calls of active or inactive are those of the source.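 How the source made its calls: active means Loss of cell signal with fitted half-effect dose at or below twice the top valid tested dose; inconclusive means Poor fit, or flat fit from -70 to -30 percent; inactive means Half-effect above limit, rising signal, or flat within 30 percent.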

assay: HEK293T cell cytotoxicity, dose response, cytotoxicity control for HIV Vif inhibitor project, cherry-picks (AID 652208); conditions: HEK293T viability, CellTiter-Glo luminescence, 24 h; series mostly up to 26 µM

Compound	outcome
O=C(O)CCCCn1c(SCc2ccccc2Cl)nc2ccsc2c1=O	inactive
CSc1ccc(CN(C)CC(=O)NCCc2ccccc2)cc1	inactive
COc1cc(-c2cnc3c(NC=O)cc(-c4ccccc4Cl)cn23)cc(OC)c1OC	inactive
CCOC(=O)C1=C(C)NC(=O)NC1	inactive
COc1ccc2nc(N3C(=O)C(O)=C(C(=O)c4ccco4)C3c3ccccc3OC)sc2c1 (centres undefined)	inactive
CCOc1ncccc1C(=O)OCc1ccccc1	inactive
O=C(CCCSc1nc2ccccc2c(=O)[nH]1)c1ccccc1	inactive
COc1ccc(Br)cc1C(=O)Nc1ccc(N2CCCC2)cc1	inactive
COc1ccccc1-c1cccc2nccn12	inactive
CN(C)c1ccc(C(O)Cc2nc3ccccc3n2C)cc1 (centres undefined)	inactive
CCN(CC)C(=O)c1sc2nc(-c3cccs3)cc(-c3cccs3)c2c1N	inactive
Cc1nnc(NC(=O)CSc2nnc(NC(=O)C(C)(C)C)s2)s1	inactive
COc1ccccc1C(=O)COC(=O)C1(C)CC1(Cl)Cl (centres undefined)	inactive
O=C(Cn1c(=O)oc2cc(S(=O)(=O)N3CCCCC3)ccc21)N1CCc2ccccc21	inactive
CCN(CC(=O)Nc1c(F)cccc1F)C(=O)c1cccc(-n2cccc2)c1	inactive
COc1cc(/C=C/C(=O)OCC(=O)N2CCCc3ccccc32)ccc1O	inactive
COc1ccc(CN(C(=O)Cn2nnc(-c3ccc(C)o3)n2)C(C(=O)NCC2CCCO2)c2ccco2)cc1 (centres undefined)	inactive
CN(C)c1ccc(C(=O)c2ccc(N(C)C)c3ccccc23)cc1	inactive
Oc1ccc(-c2nc(-c3ccc(O)c(O)c3)cs2)cc1	inactive
